Screening results from PubChem BioAssay.
nsP2pro inh = blocks chikungunya virus nsP2 protease peptide cleavage. Q8JUX6. FRET peptide cleavage, nsP2pro, fluorescence 1 h. Potency, µM (highest dose often 24.9 µM), for inactives: at the highest dose activity change, negative = inhibition, usual class: inhibitors. 31,000 compounds, 1.1% hits; note: nearly all actives have a fitted effect of over 60% in size
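Recombinant nsP2pro (150 nM) was preincubated with compound 15 min at room temperature in 10 mM Tris-HCl pH 8.0, 0.01% Tween 20. Peptide 2 FRET substrate (2.5 uM) was then added and fluorescence read after 1 h. Seven-point series, up to 25 uM.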
nsP2 cell sec = secondary cell-based test for CHIKV nsP2 protease inhibitors; shares compounds with nsP2pro inh; cell-based CHIKV nsP2 protease reporter assay; Potency, µM (top dose mostly 51.1 µM), inactives show at the top dose activity change, negative = inhibition, hits mostly inhibitors; 450 compounds, 10% hits; note: nearly all actives have a fitted effect of over 70% in size
NSP2 full ctr = inhibits full-length CHIKV NSP2 enzyme; shares compounds with nsP2pro inh; Full-length CHIKV NSP2 protease enzymatic counterscreen; Potency, µM (doses to about 50.7 µM), for inactives: at the highest dose activity change, negative = inhibition, hits mostly inhibitors; 410 compounds, 39% hits; AID 1964101; note: nearly all actives have a fitted effect of over 65% in size
Furin counterscr = selectivity counter-screen for CHIKV nsP2 protease inhibitors: human furin. shares compounds with nsP2pro inh. Potency, µM (doses to about 50.6 µM), inactives show top-dose activity change, negative = inhibition, actives largely listed as inhibitors. Recombinant human furin enzymatic counterscreen, fluorogenic substrate. AID 1964102. 410 compounds, 6% hits
nsP2 NS23 pep = nsP2pro inhibition on native NS2/3 peptide substrate; shares compounds with nsP2pro inh; Purified CHIKV nsP2 protease, endogenous NS2/3 peptide cleavage; Potency, µM (top dose mostly 51 µM), inactives show top-dose activity change, negative = inhibition, most hits filed as inhibitors; 410 compounds, 34% hits; AID 1964103; note: nearly all actives have a fitted effect of over 55% in size
Papain counter = papain protease inhibition, counterscreen for nsP2pro inhibitors; purified papain protease activity, enzymatic inhibition; AID 1964104; 410 compounds, 5% hits; Potency, µM (series often up to 51 µM), without a hit: at the highest dose activity change, negative = inhibition, usual class: inhibitors; shares compounds with nsP2pro inh
nsP2pro conf qHTS = CHIKV nsP2 protease inhibition, confirmatory qHTS; shares compounds with nsP2pro inh; Potency, µM (highest dose often 25.5 µM), without a hit: top-dose activity change, negative = inhibition, actives largely listed as inhibitors; CHIKV nsP2 protease enzymatic activity, qHTS; AID 1964105; 410 compounds, 43% hits; note: nearly all actives have a fitted effect of over 75% in size
HCV NS3 counter = HCV NS3/4A protease inhibition, counterscreen | shares compounds with nsP2pro inh | HCV NS3/4A protease biochemical counterscreen | Potency, µM (titrated, usually from 50.9 µM), most hits filed as inhibitors | 410 compounds, 20% hits; note: nearly all actives have a fitted effect of over 55% in size
Starred values were filed as active, the others as inactive; i = inactive; ? = inconclusive; ! = a repeat was not active; [ ] = remark or other dose. The sample as a whole holds a higher share of hits than the screen did. Calls come from the whole dose curve. % is set by controls: 0 for no effect and ±100 for the full control effect; potency is the fitted concentration of half-maximal effect.

SMILES | nsP2pro inh | others
CCN(CC)C(=S)SSC(=S)N(CC)CC | 2.5µM*! | nsP2 cell sec=13µM*;NSP2 full ctr=15µM*;Furin counterscr=-9%;nsP2 NS23 pep=9.2µM*;Papain counter=?;nsP2pro conf qHTS=1.8µM*;HCV NS3 counter=?
CCCCOc1ccc(C(=O)CCN2CCCCC2)cc1 | 2.2µM* | nsP2 cell sec=?;NSP2 full ctr=10µM*;Furin counterscr=?;nsP2 NS23 pep=13µM*;Papain counter=?;nsP2pro conf qHTS=9µM*;HCV NS3 counter=i
O=C(Nc1ccc2[nH]c(=O)oc2c1)C(=O)N1CCC(Cc2ccc(F)cc2)CC1 | -5%
CCOC(=O)c1cccc(NCC2=CC(C)(C)Oc3ccc(OC)cc32)c1 | -11%
O=C1COc2ccc(-c3cccc(O)c3)nc2CN1Cc1ccc(C(F)(F)F)cc1 | i
C=C[C@@]12COC(=O)C(=C)C1[C@@H](O)[C@H](C(=C)C(=O)OC)[C@@H](OC(=O)C(=C)CO)C2 (stereo partly drawn) | -13%[10 µM]
COc1ccc(NC(=O)c2c(NCc3sccc3C)sc3c2CCCC3)c(OC)c1 | -13%
O=C1c2ccccc2C(=O)N1Cc1ccccc1 | -5%
CCOC(=O)C(Cc1ccccc1)NC(=O)Cn1nnc(-c2ccc(C)cc2)n1 (stereo not drawn) | -20%
CN1C(=O)CCCCC1C(=O)NCCN1CCCCC1 (stereo not drawn) | 3%
CCCS(=O)(=O)c1ncc(Cl)c(C(=O)N(Cc2ccccc2)Cc2ccco2)n1 | 5.6µM* | nsP2 cell sec=4.6µM*;NSP2 full ctr=18µM*;Furin counterscr=-13%;nsP2 NS23 pep=6.5µM*;Papain counter=-1%;nsP2pro conf qHTS=4.5µM*;HCV NS3 counter=?
N#Cc1cc(-c2n[nH]c(-c3ccncc3)n2)ccn1 | -22%
COc1ccc(NC(=O)C[C@@H]2C[C@@H](C(C)C)[C@H](CC#N)C=C2C)cn1 | 2%[39.2 µM]
[O-][n+]1ccccc1SSc1cccc[n+]1[O-] | 2.7µM* | nsP2 cell sec=?;NSP2 full ctr=8.2µM*;Furin counterscr=-12%;nsP2 NS23 pep=9.2µM*;Papain counter=2%;nsP2pro conf qHTS=1.6µM*;HCV NS3 counter=i
COC(=O)CCCCC(CCSS/C(CCO)=C(\C)N(C=O)Cc1cnc(C)nc1N)SC(C)=O (stereo not drawn) | 8%
CC(=O)O[C@@H]1[C@@H](CO)O[C@@](CO)(O[C@H]2O[C@H](COC(=O)/C=C/c3ccccc3)[C@@H](O)[C@H](O)[C@H]2O)[C@H]1O | 55%[10 µM]
CN1C(=O)COC[C@@H]1[C@H](O)c1ccc(NS(=O)(=O)c2ccc(F)cc2)cc1 | 2%[39.2 µM]
Cc1c(Cl)cccc1-n1ncc(C(=O)N2CCN(c3ncccn3)CC2)c1C1CCN(C(=O)OC(C)(C)C)CC1 | -17%
CCCCNC(=O)CC1N=C2c3ccccc3N=C(SCC(=O)NCc3ccccc3Cl)N2C1=O (stereo not drawn) | -11%
CCOC(=O)c1cccc(CNc2ccc(N(C)C(=O)Nc3ccccc3)cc2)c1 | ? | nsP2 cell sec=?;NSP2 full ctr=-13%;Furin counterscr=-11%;nsP2 NS23 pep=-8%;Papain counter=?;nsP2pro conf qHTS=-3%;HCV NS3 counter=i
O=C(c1cccc(OC(F)F)c1)N1CC[C@H](N2CCOCC2)[C@H](CCCO)C1 | -7%
CC(=O)OC1C(O)C2C(C)C3=CC(=O)OC3(O)CC2C2(C)CCCC(C)(CO)C12 (stereo not drawn) | -3%[10 µM]
CN1CCCC2(C1)CN(C)c1ccc(C(=O)NCC3CCCCC3)cc12 (stereo not drawn) | i
COCCN1Cc2nc(-c3ccsc3)ccc2OCC1=O | -8%[39.2 µM]
OCc1ccc(-c2ccc3ncnc(NCc4nccs4)c3c2)o1 | 8.9µM* | nsP2 cell sec=?;NSP2 full ctr=10µM*;Furin counterscr=-13%;nsP2 NS23 pep=21µM*;Papain counter=17%;nsP2pro conf qHTS=?;HCV NS3 counter=3.7µM*
SMILES | nsP2pro inh | others
CCOC(=O)c1ncn2c1CN(C)C(=O)c1c(I)cccc1-2 | -6%
CCc1ccc(NC(=O)C(NS(=O)(=O)c2cccc3nsnc23)c2ccccc2)cc1 (stereo not drawn) | -29%
Cn1nc(C2CCCC2)cc1[C@H]1CN2CC[C@H]1C[C@@H]2CNC(=O)c1cccs1 | 1%[39.2 µM]
O=C(Nc1ccc(OC(F)(F)F)cc1)c1cc2ccccn2n1 | -18%
CC(=O)c1c(C)cc(O[C@@H]2O[C@H](CO)[C@@H](O)[C@H](O)[C@H]2O)cc1O | 2%
Cc1cnc(-c2ccccc2C(C)C)nc1N(C)Cc1ccc(-c2cccnc2)cc1 | i
